We go through 35 compounds from PubChem BioAssay.

A number with no mark means an inactive call.

This assay can be described thus: JC-1 mitochondrial signal, unstimulated adipocytes – cell-based, JC-1 fluorescence, 3T3-L1 adipocytes, 24 h, 100 nL compound, profiling panel (AID 1168). Note: test concentration not given here. The following applies: JC-1 mitochondrial fluorescence, higher = more signal, called active from +8 up or from −8 down.
For the compound `O=C(CS)NCCCCCNC(=O)[C@@H]1C[C@@H]2C(=O)NCC(=O)N2[C@@H]1c1cccc(OCCO)c1`, the z-score is -0.102.
As for `O=C(CS)NCCCCCNC(=O)[C@H]1C[C@H]2C(=O)NCC(=O)N2[C@H]1c1cccc(OCCO)c1`, the figure is -0.0834; as for `CN(C)CCCCNC(=O)[C@@H]1C[C@@H]2C(=O)N[C@@H](CCCCN)C(=O)N2[C@@H]1c1ccc(O)cc1`, 0.627.
`COc1ccc(CCNC(=O)[C@@]2(C)c3ccccc3C(=O)N(c3ccc(C)cn3)[C@H]2c2ccc(CO)cc2)cc1`: the z-score was 1.22.
Turning to `O=C(NCCN1CCOCC1)[C@@H]1c2ccccc2C(=O)N(Cc2cc(C(F)(F)F)cc(C(F)(F)F)c2)[C@H]1c1ccc(CO)cc1`, the z-score is 0.252.
As for `O=C(NCc1ccccc1)[C@@H]1c2ccccc2C(=O)N(C2Cc3ccccc3C2)[C@H]1c1ccc(CO)cc1`, the figure is -0.508.
For the compound `COCCOC(=O)N1C(=O)[C@@]2(c3cc(C#CC4(O)CCCCCC4)ccc31)[C@H](C(=O)Nc1nc3ccccc3s1)[C@H]1C(=O)O[C@H](c3ccccc3)[C@H](c3ccccc3)N1[C@@H]2c1ccccc1OCCO`, the z-score is 1.47.
In the case of `CC1CC/C=C\[C@H]2OC34C=CCN(c5ccc6ccccc6c5)C(=O)[C@H]3N(CCO)C(=O)[C@@H]4C2C(=O)O1` (stereo not given in full), the z-score was -0.55.
As for `O=C1O[C@@H](c2ccccc2)[C@@H](c2ccccc2)N2[C@@H](c3ccc(OCCO)cc3)[C@]3(C(=O)Nc4ccc(C#CCCO)cc43)[C@@H](C(=O)NC[C@H](O)c3ccccc3)[C@H]12`, the figure is -1.33.
For the compound `O=C1OCCC/C=C\[C@H]2OC34C=CCN(c5ccc6ccccc6c5)C(=O)[C@H]3N(CCCCCO)C(=O)[C@@H]4C12` (stereo not given in full), the z-score is -0.318.
The same measure for `CC(C)CNC(=O)[C@@]1(Cc2ccccc2I)c2ccccc2C(=O)N(Cc2ccccc2C(F)(F)F)[C@H]1c1ccc(CO)cc1`: 0.752; for `C#CCOc1ccc(C[C@@H](C(=O)OC)N(CC#C)[C@@H](/C=C/C2CC2)[C@H](O)Cc2ccccc2)cc1`: -0.00867.
As for `CCOC(=O)[C@H]1C/C=C/C[C@H](C(=O)OCC)C(=O)O[C@H]2[C@@H](OC)O[C@H](CO)[C@@H](OC(=O)c3ccc(Br)cc3)[C@@H]2OC1=O`, the figure is -0.339; as for `O=C1[C@@]23C=C(Br)[C@H](C[C@@H]2COC3)[C@]12CO2`, -1.42.
Turning to `O=C1NC(=O)C2C1C=CC(C(O)c1ccc(-c3ccccc3)s1)N2Nc1ccc(Cl)cc1Cl` (stereo not given), the z-score was -1.08.
As for `C=C(C(=O)CC[C@H](OC(C)=O)c1ccccc1OCCO)C(C)C`, the figure is 1.99; as for `O=C1C2C=CC(C(O)COCc3ccccc3)N(Nc3ccc([N+](=O)[O-])cc3)C2C(=O)N1c1ccccc1` (stereo not given), -1.67.
As for `COCC(=C=CC[C@H](O)c1cccc(OCCO)c1)CCO`, the figure is 0.244; as for `NCCCCCCNC(=O)[C@H]1C[C@H]2C(=O)N[C@@H](Cc3ccccc3)C(=O)N2[C@H]1c1cccc(OCCO)c1`, 0.896.
As for `CCCCCN1CC=CC23O[C@@H]4C=CCOC(=O)[C@@H]4[C@H]2C(=O)N(C(C)CO)[C@@H]3C1=O` (stereo not given in full), the figure is 0.282; as for `CC(c1ccccc1)C(O)C1C=CC2C(=O)N(C)C(=O)C2N1NC(=O)OC(C)(C)C` (stereo not given), -0.439; as for `COCCCNC(=O)[C@@H]1c2ccccc2C(=O)N(Cc2ccccc2)[C@H]1c1ccc(CO)cc1`, -0.0918.
For `COCCOC(=O)N1C(=O)[C@@]2(c3cc(C#CCCO)ccc31)[C@H](c1ccc(OCCO)cc1)N1[C@H](c3ccccc3)[C@H](c3ccccc3)OC(=O)[C@H]1[C@@H]2C(N)=O`, the z-score was -0.456.
For the compound `COc1ccc(C(=O)Nc2ccc(CN3C(=O)[C@]4(O[C@H](CC(=O)N5CCC[C@H]5CO)[C@@H]([Si](C)(C)c5ccc(OC)cc5)[C@@H]4C)c4ccccc43)cc2)cc1`, the z-score was -0.0307.
The same measure for `C=CC[C@]1(C(N)=O)COC(c2ccc(OCCCO)cc2)=N1`: 0.654; for `COC(=O)[C@@]1(Cc2ccccc2)[C@H]2c3cc(C(=O)N(C)C)n(CCc4c[nH]c5ccc(O)cc45)c3C[C@H]2CN1C(=O)c1ccccc1`: -0.215.
For the compound `COc1ccc(C#Cc2ccc3c(c2)[C@]2(C(=O)N3)[C@H](c3ccc(O)cc3)N3[C@H](c4ccccc4)[C@H](c4ccccc4)OC(=O)[C@H]3[C@@H]2C(=O)N2CCc3cc(OC)c(OC)cc3C2)cc1`, the z-score was 2.25.
For `O=C1OCCC=C[C@H]2OC34C=CCN(Cn5nnc6ccccc65)C(=O)[C@H]3N(CCO)C(=O)[C@@H]4C12` (stereo not given in full), the z-score is 0.756.
As for `CC(C)Cc1ccc(CN2CC[C@@H](N)C2)cc1`, the z-score was -0.559.
As for `C[N+](C)(C)CCCCCCNC(=O)[C@H]1C[C@H]2C(=O)N[C@@H](Cc3ccccc3)C(=O)N2[C@H]1c1cccc(OCCO)c1`, the z-score is -0.371.
Take `CO[C@H]1O[C@H](CO)[C@@H](OC(=O)Nc2ccc(Oc3ccccc3)cc2)[C@H](OC(=O)Nc2ccc3c(c2)OCO3)[C@@H]1OC(=O)Nc1ccc2c(c1)OCO2`: the z-score is 1.02.
With `C=C(CCCC)/C(=C/C[C@@H](OC(C)=O)c1ccccc1OCCO)c1cc(C(=O)OC)ccc1OC`, the z-score was 0.478.
As for `C=CCC(OC(C)=O)[C@@H]1[C@@H](N(Cc2cc3ccccc3o2)C(=O)Cc2ccc(OC)cc2)c2cc(OCCCO)ccc2N1C(=O)c1ccc2ccccc2c1` (stereo not given in full), the figure is -0.38.
As for `O=C1C2C=CC(C(O)c3c(F)cccc3Cl)N(Nc3ccccc3F)C2C(=O)N1c1ccccc1` (stereo not given), the figure is -0.217; as for `CN(C)C(=O)[C@]1(Cc2ccccc2)N=C(c2ccc(OCCCO)cc2)O[C@@H]1c1ccccc1N=[N+]=[N-]`, 2.9.
